PubChem BioAssay AID893 (National Center for Advancing Translational Sciences (NCATS), 2007)
The campaign covered roughly 75,000 compounds. About 5,700 (7.6%) were called active. Another 7% or so got no clear call; they are omitted. Only a selection was taken, and actives are over-represented in it overall. Values without a mark were called inactive. Calls come from the whole dose curve; as a rule, active = well fitted inhibition curve with a large enough effect; inconclusive = small, poorly fitted or top-dose-only effect; inactive = no such curve, though single readings can be large or run the other way.

The compounds below were run against 3-hydroxyacyl-CoA dehydrogenase type-2 (Homo sapiens) (UniProt Q99714) (assay: qHTS Assay for Inhibitors of HSD17B4, hydroxysteroid (17-beta) dehydrogenase 4). Details: recombinant HSD17B10, NADH fluorescence kinetic; series mostly up to 57.1 µM; activity change, negative = inhibition: at the top concentration.
How it was run: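 Enzyme plus compound, 15 min room temperature; substrate mix added (NAD+ 1 mM, beta-hydroxybutyryl-CoA 90 uM final); plates read kinetically for NADH fluorescence. HADH2 was His-tagged, E. coli-derived, 20 nM.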
% is set by controls: 0 for no effect and ±100 for the full control effect; potency is the fitted concentration of half-maximal effect.
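Note: the protocol describes HADH2 (HSD17B10) and not the HSD17B4 of the title; nearly all actives have a fitted effect of over 70% in size.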

| SMILES | activity change, negative = inhibition | Potency |
| --- | --- | --- |
| O=C(c1csnn1)N1CCC2(CCN(Cc3nccs3)CC2)CC1 | -2.61% | – |
| Cc1ccc(-n2ncc3c2ncn2nc(-c4ccco4)nc32)c(C)c1 | – | 25.1 µM (active) |
| O=C(CCC(=O)c1cccs1)NCc1ccccc1 | 9.75% | – |
| CCc1nc2oc3ccccc3c(=O)c2c(=O)n1Cc1ccc(OC)cc1 | -5.68% | – |
| CCOc1cccc(C(=O)Nc2cccnc2)c1 | 8.63% | – |
| O=C(c1ccccc1-c1ccccc1)N1CCOCC1 | 8.37% | – |
| COCCn1c(=O)c(-c2ccccc2)nc2cnc(N3CCOCC3)nc21 | – | 20 µM (active) |
| C=CC(=O)c1ccc2ccccc2c1 | – | 25.1 µM (active) |
| Cc1cc(NCc2ccco2)n2c(nc3ccccc32)c1C#N | – | 3.16 µM (active) |
| COc1ccc(N(Cc2cc3cc(OC)ccc3[nH]c2=O)S(C)(=O)=O)cc1 | 5.18% | – |
| COC(=O)[C@H]1C[C@@H]1[C@H](NC(=O)Oc1ccc(F)cc1)c1ccccc1 | -6.57% | – |
| CCC(c1nnnn1Cc1ccccc1)N(Cc1cc2cc(OC)ccc2[nH]c1=O)CC1CCCO1 (stereo not given) | -14.7% | – |
| Cc1cccn2c(=O)c3cc(C#N)c(=NC(=O)c4cccnc4)n(CC4CCCO4)c3nc12 (stereo not given) | – | 7.94 µM (active) |
| CC(=O)CC(C)C | 5.18% | – |
| O=C(CCCOc1ccccc1)Nc1cccc(C(=O)O)c1 | -10.7% | – |
| CCCn1c(C(O)c2cc(OC)ccc2OC)nc2ccccc21 (stereo not given) | -0.382% | – |
| Cc1c(C(=O)OCC(=O)N(CCC#N)c2ccccc2)oc2c1ccc1ccccc12 | – | 31.6 µM (active) |
| CCCNC(=O)OC[C@@H]1O[C@H](c2ccccc2)C=C[C@@H]1Oc1ccc(OC)cc1 | -0.586% [at 11.4 µM] | – |
| Cc1cc(C(F)(F)F)n2ncc(-c3ccccc3)c2n1 | -6.73% | – |
| COc1cccc(N(CC(=O)Nc2cccc(N(C)S(C)(=O)=O)c2)S(C)(=O)=O)c1 | 8.68% | – |
| COC(=O)[C@@H]1C[C@@]2(O)[C@@H](O)[C@@H](O)[C@@H](O)C[C@H]2N1Cc1ccc(C)s1 | 15% | – |
| CCC1=C(OC(=O)N(CC)CC)N2C(=O)OC(=NCCc3c[nH]c4ccccc34)[C@]2(C)[C@H]2C1=CC[C@H]1C(=O)N(CC)C(=O)[C@H]12 | -6.72% | – |
| CC(=O)N(CC1CCCO1)C1(C(=O)NC2CCCC2)CCCCC1 (stereo not given) | 11.9% | – |
| COc1ccc(OC)c(CNC(=O)CCc2nc(-c3cccs3)no2)c1 | 4.41% | – |
| Oc1ccc(-c2csc(Nc3cccnc3)n2)cc1 | 3.13% | – |
| COC(=O)c1ccccc1NC(=O)c1cncc(Br)c1 | 4% | – |
| Brc1cc(Br)c(Oc2cc(Br)c(Br)cc2Br)cc1Br | -9.08% | – |
| COCCn1nnnc1C(c1cc2ccc(OC)cc2[nH]c1=O)N1CCc2ccccc2C1 (stereo not given) | -12% | – |
| CCCc1[nH]nc2c1C(c1ccc(OC(=O)c3ccco3)cc1)C(C#N)=C(N)O2 (stereo not given) | 3.66% | – |
| CCOC(=O)CN(C(=O)CN1CCOCC1)c1ccc(Br)cc1 | 3.7% | – |
